# Hit rate of the full screen: of about 69,000 compounds, about 8,600 (12%) showed an effect of 50% or more. The full list was thinned out, with strong results kept by preference.
# Tested on: Plasmodium berghei
# Assay: Screen against P. berghei liver stage (PbLuc), transformed with Luciferase, at 10uM
# Assay type: functional, HepG2
# Details: tested at 10 uM
row,SMILES,INHIBITION [%]
1,CCc1cc(CN(C)C(=O)C2CC(=O)N(c3cccc(O)c3)C2)on1 (centres undefined),66.6
2,Cn1nccc1-c1ncc2c(c1C(=O)O)CCN(Cc1cccnc1)C2,13.7
3,Cc1nccn1CC1CCCN(C(=O)Cc2ccsc2)C1 (centres undefined),42.5
4,Cc1ccc(C(CNCc2c[nH]nc2C)N(C)C)cc1 (centres undefined),-4.33
5,Cc1ncsc1CN1CC[C@H]2C(=O)N(c3ccccc3)CCO[C@H]2C1,23.3
6,O=C(Nc1cccnc1-n1cc(Cl)cn1)C1CCCCC1,52.6
7,O=C(CCCn1nnc(-c2ccc(F)cc2)n1)N1CCOCC(CO)C1 (centres undefined),52
8,CN(Cc1csc(-c2cccs2)n1)Cc1cccnc1N,55.9
9,CN(C)Cc1cn2c(n1)CN(C(=O)Cc1ccsc1)CC2,-15.6
10,CSC(C)CCN(Cc1ccccn1)Cc1sccc1C (centres undefined),62.9
11,COCC1CN(c2ncc(F)cn2)Cc2cnn(C)c21 (centres undefined),19.6
12,O=c1cnc2ccccc2n1CCCn1cccn1,44.5
13,CSCC(=O)N1CCCC(CO)(CC2CC2)C1 (centres undefined),41.2
14,Cc1cc(=O)[nH]c(-n2nc(C)c(CCC(=O)NCc3cccs3)c2C)n1,72.2
15,NCCNS(=O)(=O)Cc1ccc(Br)cc1,16.9
16,CCc1nc(NC(=O)N(C)Cc2ccoc2)nn1C,63.6
17,c1csc(-c2nc(CN3CCCC3Cn3cccn3)co2)c1 (centres undefined),17.5
18,Cc1nn(C)cc1-c1cc(C(=O)NCC(C)(C)c2ccc(F)cc2)n[nH]1,5.75
19,CN1C(=O)C2(CCCN(C(=O)c3cccnc3O)C2)c2ccccc21 (centres undefined),7.25
20,CC(C)N1CCc2nnc(COc3cncnc3)n2CC1,-2.25
21,c1coc(CN2CCC3(CC2)COC(COCC2CCOCC2)C3)c1 (centres undefined),6.27
22,c1ccc(N2CCC3(CCCN(c4ncccn4)C3)C2)nc1 (centres undefined),-56.2
23,CC(C)C1=NOC2(CCN(Cc3c[nH]c4ccccc34)CC2)C1,75.6
24,CC(C)N(Cc1ccccc1)C(=O)NCCNC(=O)c1cccnc1,-17.8
25,Cc1noc([C@@H](C)NCc2cccc(Cl)c2)c1C(=O)O,48.2
26,O=C1CCCCN1CCCC(=O)N1CCC2(CC1)[C@H](O)C[C@@H]2O,26.8

row,SMILES,INHIBITION [%]
1,CC(C)=CCN1CCN(CCCOc2ccccc2)[C@H]2CS(=O)(=O)C[C@H]21,-25.7
2,COC(=O)NCC(=O)N1CCCC(c2ncc[nH]2)C1 (centres undefined),15.2
3,CCN(Cc1cccc2c1OCO2)C(=O)Nc1cn[nH]c1,-16
4,CN(C1CCc2ccccc2C1)S(C)(=O)=O (centres undefined),53.5
5,CS(=O)(=O)N[C@@H]1CCN(Cc2cccnc2)[C@H]1Cc1cccnc1,45.1
6,Cc1nc(C)n(CC2CCCN(CCc3ccccc3)C2)n1 (centres undefined),38.8
7,COc1nc2c(cc1C(=O)NCc1noc(Cc3cccs3)n1)CCC2,24.7
8,Cc1ccc2cc(C3(O)CCN(C(=O)CSC(C)C)CC3)ccc2n1,81.6
9,CC1CCCN(Cc2csc(-c3ncccn3)n2)CC1 (centres undefined),80.8
10,COc1ccc(C)cc1Nc1nc2c(C)nn(C)c2c(=O)n1C,-2.13
11,O=C(NC1CCCC1)c1ccnc(C2CCNCC2)c1,-11.3
12,CCCN1CC[C@@H]2[C@@H](CO[C@H]2CNC(=O)c2nccn2C)C1,34
13,CC(=O)c1cccc(OCC(=O)NS(=O)(=O)c2cccs2)c1,2.97
14,CCc1nc(CNCC2CCCN2c2cccnn2)no1 (centres undefined),23.4
15,COCCN1CCC2(CC1)CC(NCc1cncn1C)c1ccccc12 (centres undefined),54.1
16,CN1CCC2(CC1)CC(NC(=O)c1csnn1)c1ccccc1O2 (centres undefined),59.3
17,O=C(O)c1ccn(-c2cccc(NC(=O)c3ccccc3Cl)c2)n1,52.6
18,Cc1cc2nc(C(C)C)cc(NCC(c3ccccn3)N(C)C)n2n1 (centres undefined),28
19,CC1CC(=O)c2cnc3nc(N4CCOCC4)[nH]c(=O)c3c2C1 (centres undefined),22
20,COCCN1CCN(c2nc(O)cc(Cc3ccccc3F)n2)CC1,38.7
21,CCCn1c(SCC(N)=O)nnc1-c1csc2c1CCCC2,19.8
22,CNC(=O)[C@H]1CC[C@@H]2[C@@H](CCN2c2ncccn2)O1,47.5
23,Cn1c(CCNC(=O)Nc2cn[nH]c2)nc2ccc(F)cc21,-5.52
24,CCCc1noc(C2CCN(C(=O)CCn3nc(C)cc3C)CC2)n1,36.6
25,COc1c(C(=O)NC(C)CC(=O)c2cccs2)c(C)nn1C (centres undefined),36.7
26,CC(C)c1nccn1-c1nccnc1C1CCCN1Cc1ccccc1 (centres undefined),28.5

row,SMILES,INHIBITION [%]
1,COCC(=O)N1CCC2(C1)c1ccccc1S(=O)(=O)N2CCC(C)C (centres undefined),-14.2
2,O=C(NCCN1CCOCC1)c1ccc(-n2ccc3ccccc32)s1,63.2
3,Cc1ccccc1CN1CC[C@H]2C[C@H](C(=O)N(C)C)O[C@H]2C1,19.5
4,Cc1ccccc1C1(CNC(=O)NCCc2nnc3n2CCC3)CC1,-25.3
5,N#Cc1cccnc1N1CCC(C2CCCCCN2C(=O)C2CC2)CC1 (centres undefined),-1.3
6,Cc1n[nH]c(C)c1CCCN(C)c1cc(N(C)C)ncn1,8.51
7,CN1C[C@@H]2C[C@H](C(=O)Nc3cccnc3)[C@H](C1)O2,41.6
8,COCC(=O)N1C[C@@H](OCc2ccncc2)[C@@H]2OCCC[C@@H]21,35.8
9,CN1CCN(c2cc(CNCc3cccc4c3OCO4)ccn2)CC1,73.9
10,COc1ccc(CCC(=O)N2CCCCC2Cn2cccn2)cc1F (centres undefined),-31.8
11,Cc1cc(CNS(=O)(=O)CCCC#N)ccc1N(C)C,33.1
12,Cc1ccc(CC2CCCN(S(C)(=O)=O)C2)nc1 (centres undefined),21.9
13,Cc1ccc(C(N)c2cccs2)cc1 (centres undefined),61.5
14,COc1ccc(Cl)cc1NCC(=O)NCCNc1ncccn1,45.7
15,CC(=O)N1CC(=O)N(c2ccccc2)CC12CCN(Cc1ccoc1)C2 (centres undefined),38.3
16,Cc1c(COc2ccccc2)cccc1NC(=O)N1CC[C@H](O)C1,26.9
17,CC(C)c1ncc2c(n1)CN(Cc1cccc3c1OCCO3)CC2,37.7
18,CCN1CCOCC12CCN(c1cnccn1)CC2,32.1
19,CCc1nc(C)c(C(=O)N(C)Cc2cnc3ccccn23)o1,10.6
20,CS(=O)(=O)N1CCOC2(CCN(c3nccs3)CC2)c2ccccc21,5.36
21,CC(C)(C)c1ncc(C(=O)NCc2cccc(C(=O)N3CCCC3)c2)s1,-12.9
22,CC(O)c1cn(Cc2ccccc2)nn1 (centres undefined),-1.84
23,O=C(c1ccc(C2CCNC2)cc1)N1CCC(N2CCC(O)CC2)CC1 (centres undefined),-8
24,Cc1cc(CN(C)C(=O)C2CC(c3cccc(F)c3)=NO2)no1 (centres undefined),7.24
25,COC(=O)[C@@H]1C[C@H](NC(=O)Cn2c(=O)cc(C)c3ccccc32)CN1C,-4.4
26,Cc1ccc(NC(=O)c2coc(C)n2)c(C)c1,62.3

row,SMILES,INHIBITION [%]
1,Fc1ccc(CN2C[C@@H]3OCCN(CCN4CCCC4)[C@@H]3C2)cc1,11.3
2,Cc1nc(C)n(CC2CCCN2CC(=O)Nc2cc(C)on2)n1 (centres undefined),40.2
3,Cc1cccc(CN2CCc3onc(CN(C)C)c3C2)n1,-14.2
4,O=C(NCCNc1ccc(C(F)(F)F)cn1)c1ccc(Br)cc1,-18
5,CC(C)CN1CCn2c(COCc3cccnc3)nnc2C1,-29.3
6,CN1CC(=O)N(c2cnn(C)c2)CC12CCN(Cc1nccn1C)C2 (centres undefined),11.8
7,FC(F)(F)c1cc(-c2cccs2)nc(N2CCN3CCCC3C2)n1 (centres undefined),25.3
8,CC(C)CSCCN1CCCN(S(C)(=O)=O)CC1,75.6
9,Cc1nn(-c2ccccc2)nc1C(=O)NCC(c1ccsc1)N(C)C (centres undefined),57.2
10,CN(C)C(=O)CC1CC2(CCN(c3ncccn3)CC2)c2ccccc21 (centres undefined),38.5
11,Cc1sc(C(=O)N(C)S(C)(=O)=O)cc1-c1ccc(F)cc1,13.3
12,Cc1ccc2cc(C3(O)CCN(C(=O)CN4CCCC4)CC3)ccc2n1,-9.67
13,O=C(NCC1CCC1)c1ccc(-n2ccnc2)nn1,-15
14,CCn1cnnc1CNS(=O)(=O)N1CCCC1c1ccc(C)o1 (centres undefined),2.79
15,Cc1nnc(NC(=O)c2c3c(nn2C2CCS(=O)(=O)C2)CCC3)s1 (centres undefined),-90.8
16,CCCNC(c1cccnc1)c1ccc(F)c(C)c1 (centres undefined),-24.7
17,Cc1cc(N2CCN(C(=O)Cc3c(C)nc(C)[nH]c3=O)CC2)cc(C)n1,14.9
18,Cc1ccsc1C(CNC(=O)c1cc(=O)c2ccccc2[nH]1)N(C)C (centres undefined),-38.6
19,CC(NC(=O)NCCCn1cncn1)c1ccc(F)cc1 (centres undefined),-1.7
20,CNc1cncc(C2CCCN2S(=O)(=O)c2ccccc2)n1 (centres undefined),-46.6
21,CCN(CC)c1ccc(C(=O)NCc2cccnc2-n2cncn2)cn1,16.6
22,O=C1CC(c2cccnc2)C2(CCN(S(=O)(=O)C3CC3)CC2)N1 (centres undefined),9.67
23,O=C(c1ccc2ncsc2c1)N1CCC(C(=O)O)(n2cccn2)CC1,-0.529
24,Cc1nnc([C@@]23CCO[C@@H]2CCN(S(=O)(=O)c2ccccc2)C3)o1,61.1
25,CN(C)c1nccnc1C1CCN(C(=O)C2(C)CCCCN2C)CC1 (centres undefined),28.6
26,COc1ccnc(NC2CCN(CC(=O)N3CCCC3)CC2)n1,11.6
